Laboratory results taken from publication PMC11062922 (Nature Chemical Biology, 2023).
Where two headings read alike, the source gives them in different places.

How the values were obtained:
AAK1 = system: AAK1; design: species or system human, MV4-11 + K-562 + COLO205 + SK-N-BE2 + OVCAR-8; conditions: read-out: apparent Kd, compound concentrations: 100 nM and 1000 nM (sheet 'Samples'), n = 1
GAK = system: GAK; design: species or system human, MV4-11 + K-562 + COLO205 + SK-N-BE2 + OVCAR-8; conditions: read-out: apparent Kd, compound concentrations: 100 nM and 1000 nM (sheet 'Samples'), n = 1
GSK3A = system: GSK3A; design: species or system human, MV4-11 + K-562 + COLO205 + SK-N-BE2 + OVCAR-8; conditions: read-out: apparent Kd; compound concentrations: 100 nM and 1000 nM (sheet 'Samples'), CATDS: 6.7317846208259105E-2; n = 1
GSK3B = system: GSK3B; design: species or system human, MV4-11 + K-562 + COLO205 + SK-N-BE2 + OVCAR-8; conditions: read-out: apparent Kd, compound concentrations: 100 nM and 1000 nM (sheet 'Samples'), n = 1
PKN1 = system: PKN1; design: species or system human, MV4-11 + K-562 + COLO205 + SK-N-BE2 + OVCAR-8; conditions: read-out: apparent Kd; compound concentrations: 100 nM and 1000 nM (sheet 'Samples'), CATDS: 2.8488431691069401E-2; n = 1
Q6ZSR9 = Q6ZSR9 (human, UniProt Q6ZSR9); design: species or system MV4-11 + K-562 + COLO205 + SK-N-BE2 + OVCAR-8; conditions: read-out: apparent Kd, compound concentrations: 100 nM and 1000 nM (sheet 'Samples'), n = 1
BMP2K = system: BMP2K; design: species or system human, MV4-11 + K-562 + COLO205 + SK-N-BE2 + OVCAR-8; conditions: read-out: apparent Kd, compound concentrations: 100 nM and 1000 nM (sheet 'Samples'), n = 1
NUAK1 = system: NUAK1; design: species or system human, MV4-11 + K-562 + COLO205 + SK-N-BE2 + OVCAR-8; conditions: read-out: apparent Kd, compound concentrations: 100 nM and 1000 nM (sheet 'Samples'), n = 1
CLK1 = system: CLK1; design: species or system human, MV4-11 + K-562 + COLO205 + SK-N-BE2 + OVCAR-8; conditions: read-out: apparent Kd; compound concentrations: 100 nM and 1000 nM (sheet 'Samples'), CATDS: 0.163722912511999; n = 1
CLK4 = system: CLK4; design: species or system human, MV4-11 + K-562 + COLO205 + SK-N-BE2 + OVCAR-8; conditions: read-out: apparent Kd; compound concentrations: 100 nM and 1000 nM (sheet 'Samples'), CATDS: 0.193469538942661; n = 1
CSNK2A1;CSNK2A3 = system: CSNK2A1;CSNK2A3; design: species or system human, MV4-11 + K-562 + COLO205 + SK-N-BE2 + OVCAR-8; conditions: read-out: apparent Kd; compound concentrations: 100 nM and 1000 nM (sheet 'Samples'), CATDS: 0.166165421111277; n = 1
CSNK2A2 = system: CSNK2A2; design: species or system human, MV4-11 + K-562 + COLO205 + SK-N-BE2 + OVCAR-8; conditions: read-out: apparent Kd, compound concentrations: 100 nM and 1000 nM (sheet 'Samples'), n = 1
FLT3 = system: FLT3; design: species or system human, MV4-11 + K-562 + COLO205 + SK-N-BE2 + OVCAR-8; conditions: read-out: apparent Kd; compound concentrations: 100 nM and 1000 nM (sheet 'Samples'), CATDS: 6.2849399961882796E-2; n = 1
FLT4 = system: FLT4; design: species or system human, MV4-11 + K-562 + COLO205 + SK-N-BE2 + OVCAR-8; conditions: read-out: apparent Kd; compound concentrations: 100 nM and 1000 nM (sheet 'Samples'), CATDS: 7.3701429425290094E-2; n = 1

Chain of Q6ZSR9 (Q6ZSR9 whole entry, looked up): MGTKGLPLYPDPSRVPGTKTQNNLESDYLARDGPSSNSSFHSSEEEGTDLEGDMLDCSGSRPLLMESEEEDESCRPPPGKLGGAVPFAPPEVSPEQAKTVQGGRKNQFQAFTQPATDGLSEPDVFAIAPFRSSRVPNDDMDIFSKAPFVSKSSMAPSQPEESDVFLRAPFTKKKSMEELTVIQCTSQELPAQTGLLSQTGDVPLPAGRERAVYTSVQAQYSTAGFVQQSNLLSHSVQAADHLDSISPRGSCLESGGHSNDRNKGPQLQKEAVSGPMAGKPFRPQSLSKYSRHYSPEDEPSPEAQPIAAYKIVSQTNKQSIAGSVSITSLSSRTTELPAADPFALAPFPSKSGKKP

Q: What does the source list for `CNCC1CCn2c(c(C3=C(c4cn(C)c5ccccc45)C(=O)NC3=O)c3ccccc32)C1` (stereo not drawn) [RO0318676-000]?
A: potency estimated from few doses (AAK1; CATDS: 2.7439250549300399E-2): 1910 nM; potency estimated from few doses (GAK; CATDS: 3.3618066019117501E-2): 961 nM; potency estimated from few doses (GSK3A): 171 nM; potency estimated from few doses (GSK3B; CATDS: 7.2494529815898601E-2): 146 nM; potency estimated from few doses (PKN1): 1650 nM; potency estimated from few doses (Q6ZSR9; CATDS: 2.7484619244742201E-2): 1890 nM

Q: What does the source list for `CC(C)N1CC(=O)N(C)c2cnc(Nc3cccc(S(=O)(=O)CCN4CCOCC4)c3)nc21` [BI00009348]?
A: potency estimated from few doses (AAK1; CATDS: 7.4673370536537498E-2): 662 nM; potency estimated from few doses (BMP2K; CATDS: 7.1051362969771797E-2): 736 nM; potency estimated from few doses (GSK3B; CATDS: 6.9045357407431895E-2): 783 nM; potency estimated from few doses (NUAK1; CATDS: 5.8980010573034099E-2): 1140 nM; potency estimated from few doses (Q6ZSR9; CATDS: 6.16877896582032E-2): 1020 nM

Q: Which results are given for `O=C1N=C(NCCc2ccccc2Cl)S/C1=C\c1ccc2ncccc2c1` [RO4498484-000]?
A: potency estimated from few doses (AAK1; CATDS: 7.0672381673146406E-2): 1000 nM; potency estimated from few doses (CLK1): 151 nM; potency estimated from few doses (CLK4): 114 nM; potency estimated from few doses (CSNK2A1;CSNK2A3): 147 nM; potency estimated from few doses (CSNK2A2; CATDS: 0.20425555691522501): 105 nM; potency estimated from few doses (FLT3): 1470 nM; potency estimated from few doses (GAK; CATDS: 6.92626012786898E-2): 1060 nM; potency estimated from few doses (Q6ZSR9; CATDS: 7.2207205601376195E-2): 937 nM

Q: Which potency estimated from few doses (AAK1; CATDS: 7.2948540677608101E-2) does the source give for `CN(C)c1ccc2c(c1)/C(=C/Nc1ccc(S(N)(=O)=O)cc1)C(=O)N2` [GW416469X] here?
A: 1640 nM

Q: And the potency estimated from few doses (BMP2K; CATDS: 7.3539976386738704E-2)?
A: 1600 nM

Q: And the potency estimated from few doses (CSNK2A2; CATDS: 7.0643002799247095E-2)?
A: 1820 nM

Q: And the potency estimated from few doses (FLT4)?
A: 1590 nM

Q: And the potency estimated from few doses (NUAK1; CATDS: 0.318304060181621)?
A: 86.6 nM
